Experimental data from ChEMBL document CHEMBL3988442, “University of Dundee, Small-Polar-MMV Screening Library” (2021).
For some of these results: Results with a measured potency or affinity are listed apart.

What was measured:
Set-up in all cases: scale not given: direction of the effect not stated beside the values
[1] = biological target: Protein translocase subunit SecA (Escherichia coli (strain K12)) (UniProt P10408); assay: Assay to Identify E. coli SecA ATPase Inhibitors; type: functional; conditions: 30 µM
[2] = biological target: T1, Ubiquitin-activating enzyme e1, putative (Leishmania donovani (strain BPK282A1)) (UniProt E9BSI1); assay: Leishmania donovani Ubiquitin Activating Enzyme (LdE1); type: functional; conditions: 30 µM
T1 sequence (whole entry): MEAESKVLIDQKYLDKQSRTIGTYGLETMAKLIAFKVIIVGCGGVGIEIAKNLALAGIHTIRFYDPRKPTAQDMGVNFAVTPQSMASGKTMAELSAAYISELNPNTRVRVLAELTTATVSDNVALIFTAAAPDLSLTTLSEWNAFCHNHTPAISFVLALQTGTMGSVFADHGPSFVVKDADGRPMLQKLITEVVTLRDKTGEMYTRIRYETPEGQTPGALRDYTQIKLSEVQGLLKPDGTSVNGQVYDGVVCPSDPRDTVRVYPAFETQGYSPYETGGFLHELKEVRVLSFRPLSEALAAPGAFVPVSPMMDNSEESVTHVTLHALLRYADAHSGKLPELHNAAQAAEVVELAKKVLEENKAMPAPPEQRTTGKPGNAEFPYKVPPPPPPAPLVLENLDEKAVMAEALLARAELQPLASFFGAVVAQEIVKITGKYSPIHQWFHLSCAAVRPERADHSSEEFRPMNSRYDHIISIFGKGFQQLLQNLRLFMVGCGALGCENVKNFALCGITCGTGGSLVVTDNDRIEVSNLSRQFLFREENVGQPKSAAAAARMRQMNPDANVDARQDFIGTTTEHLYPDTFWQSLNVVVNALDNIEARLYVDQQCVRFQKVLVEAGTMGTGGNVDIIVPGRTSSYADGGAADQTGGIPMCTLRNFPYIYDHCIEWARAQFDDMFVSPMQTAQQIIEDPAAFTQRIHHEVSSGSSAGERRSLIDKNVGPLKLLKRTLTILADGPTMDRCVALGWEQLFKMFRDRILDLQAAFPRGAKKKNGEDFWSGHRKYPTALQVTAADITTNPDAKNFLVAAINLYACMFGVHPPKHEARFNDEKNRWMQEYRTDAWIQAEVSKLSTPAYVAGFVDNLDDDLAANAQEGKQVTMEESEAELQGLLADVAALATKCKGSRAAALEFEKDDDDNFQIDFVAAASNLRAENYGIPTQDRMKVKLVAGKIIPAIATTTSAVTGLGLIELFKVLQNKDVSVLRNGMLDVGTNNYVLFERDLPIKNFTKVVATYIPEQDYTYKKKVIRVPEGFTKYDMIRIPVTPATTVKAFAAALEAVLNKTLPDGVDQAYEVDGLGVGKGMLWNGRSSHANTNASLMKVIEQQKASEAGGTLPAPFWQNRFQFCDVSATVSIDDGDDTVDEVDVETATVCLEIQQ

[3] = biological target: AMP-activated protein kinase, AMPK (Homo sapiens) (UniProt P54646+O43741+P54619+Q9UGJ0+Q9Y478+Q13131+Q9UGI9); assay: AMP-dependent Kinase enzyme assay. An in vitro enzyme assay that detects ADP turnover that is directly proportional to AMPK activity. This uses naive AMPK that is activated during the assay with MK-8722; type: functional; conditions: 30 µM
[4] = biological target: Sialic acid-binding Ig-like lectin 9 (Homo sapiens) (UniProt Q9Y336); assay: Hs-Siglec9 ALPHAscreen SOP 20170721; conditions: 10 µM
Trypanosoma cruzi = assay: Trypanosoma cruzi phosphomannomutase and mannose-1-phosphate guanylyltransferase assay; type: functional; conditions: 10 µM
[5] = biological target: T2, Arginase-2, mitochondrial (Homo sapiens) (UniProt P78540); assay: in vitro enzyme assay to detect the production of urea directly proportional to the activity of Arginase II; type: functional; conditions: 33.3 µM; also: in the data most compounds retested in dose-response had high values
T2 sequence (whole entry): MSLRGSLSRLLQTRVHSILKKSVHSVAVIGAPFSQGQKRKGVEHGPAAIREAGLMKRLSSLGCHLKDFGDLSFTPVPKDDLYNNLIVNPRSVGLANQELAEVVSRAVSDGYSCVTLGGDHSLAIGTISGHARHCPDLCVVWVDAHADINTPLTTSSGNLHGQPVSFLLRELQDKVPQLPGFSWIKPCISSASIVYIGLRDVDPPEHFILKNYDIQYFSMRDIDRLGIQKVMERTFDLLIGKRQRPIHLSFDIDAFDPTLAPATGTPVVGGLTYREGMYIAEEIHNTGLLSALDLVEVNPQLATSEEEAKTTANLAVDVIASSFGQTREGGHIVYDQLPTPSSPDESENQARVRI

[6] = biological target: T3, Proteasome subunit beta (Trypanosoma cruzi) (UniProt O96673); assay: Trypanosoma cruzi proteasome chymotrypsin-like activity (TcProtChymo) assay.; also: in the data most compounds retested in dose-response had high values; type: functional; conditions: 9.37 µM
T3 sequence (whole entry): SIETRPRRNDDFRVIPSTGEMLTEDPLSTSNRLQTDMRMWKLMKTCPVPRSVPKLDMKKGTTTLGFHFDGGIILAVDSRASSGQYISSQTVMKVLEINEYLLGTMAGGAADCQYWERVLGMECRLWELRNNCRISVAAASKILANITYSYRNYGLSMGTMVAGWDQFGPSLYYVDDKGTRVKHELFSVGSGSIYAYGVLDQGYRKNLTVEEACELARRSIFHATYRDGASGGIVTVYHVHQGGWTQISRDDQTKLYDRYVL

Homo sapiens = species: Homo sapiens; assay: To identify inhibition of the IFN signalling (Jak-Stat) pathway via expression of an eGFP reporter gene under the control of an IFN-stimulated response element (ISRE) containing MxA promoter.; type: functional; conditions: 30 µM
[7] = biological target: T4, Tyrosyl-tRNA synthetase, putative (Trypanosoma cruzi (strain CL Brener)) (UniProt Q4DSP6); assay: Trypanosoma cruzi tyrosyl tRNA synthetase (TcYRS) _High Tyrosine SOP; type: functional; conditions: 30 µM; also: in the data most compounds retested in dose-response had high values
T4 sequence (whole entry): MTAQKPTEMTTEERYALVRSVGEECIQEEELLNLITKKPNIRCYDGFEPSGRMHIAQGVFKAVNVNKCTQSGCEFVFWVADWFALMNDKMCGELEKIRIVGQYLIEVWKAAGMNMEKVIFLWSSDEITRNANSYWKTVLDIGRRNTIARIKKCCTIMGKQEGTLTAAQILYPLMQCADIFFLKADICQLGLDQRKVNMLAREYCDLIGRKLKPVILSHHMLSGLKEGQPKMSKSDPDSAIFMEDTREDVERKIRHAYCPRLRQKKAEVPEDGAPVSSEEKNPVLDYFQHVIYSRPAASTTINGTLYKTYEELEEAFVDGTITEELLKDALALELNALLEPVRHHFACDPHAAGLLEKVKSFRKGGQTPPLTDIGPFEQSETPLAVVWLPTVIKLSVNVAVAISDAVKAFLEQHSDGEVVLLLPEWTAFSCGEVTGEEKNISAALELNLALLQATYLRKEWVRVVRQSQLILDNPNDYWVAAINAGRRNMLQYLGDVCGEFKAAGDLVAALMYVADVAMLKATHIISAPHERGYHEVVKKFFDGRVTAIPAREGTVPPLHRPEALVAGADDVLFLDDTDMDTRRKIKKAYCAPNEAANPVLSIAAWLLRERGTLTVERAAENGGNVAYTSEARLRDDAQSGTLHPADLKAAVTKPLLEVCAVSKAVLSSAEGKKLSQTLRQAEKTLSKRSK

[8] = biological target: T4, Tyrosyl-tRNA synthetase, putative (Trypanosoma cruzi (strain CL Brener)); assay: Trypanosoma cruzi tyrosyl tRNA synthetase (TcYRS) SOP; type: functional; conditions: 30 µM
[9] = biological target: Chromo domain-containing protein 1 (Saccharomyces cerevisiae (strain ATCC 204508 / S288c) (Baker's yeast)) (UniProt P32657); assay: ScCHD-1 Enzyme Inhibition Assay; type: functional; conditions: 30 µM; also: in the data most compounds retested in dose-response had high values
Chromo domain-containing protein 1 (Saccharomyces cerevisiae (strain ATCC 204508 / S288c) (Baker's yeast)), sequence (P32657 whole entry, the tested form may be a part): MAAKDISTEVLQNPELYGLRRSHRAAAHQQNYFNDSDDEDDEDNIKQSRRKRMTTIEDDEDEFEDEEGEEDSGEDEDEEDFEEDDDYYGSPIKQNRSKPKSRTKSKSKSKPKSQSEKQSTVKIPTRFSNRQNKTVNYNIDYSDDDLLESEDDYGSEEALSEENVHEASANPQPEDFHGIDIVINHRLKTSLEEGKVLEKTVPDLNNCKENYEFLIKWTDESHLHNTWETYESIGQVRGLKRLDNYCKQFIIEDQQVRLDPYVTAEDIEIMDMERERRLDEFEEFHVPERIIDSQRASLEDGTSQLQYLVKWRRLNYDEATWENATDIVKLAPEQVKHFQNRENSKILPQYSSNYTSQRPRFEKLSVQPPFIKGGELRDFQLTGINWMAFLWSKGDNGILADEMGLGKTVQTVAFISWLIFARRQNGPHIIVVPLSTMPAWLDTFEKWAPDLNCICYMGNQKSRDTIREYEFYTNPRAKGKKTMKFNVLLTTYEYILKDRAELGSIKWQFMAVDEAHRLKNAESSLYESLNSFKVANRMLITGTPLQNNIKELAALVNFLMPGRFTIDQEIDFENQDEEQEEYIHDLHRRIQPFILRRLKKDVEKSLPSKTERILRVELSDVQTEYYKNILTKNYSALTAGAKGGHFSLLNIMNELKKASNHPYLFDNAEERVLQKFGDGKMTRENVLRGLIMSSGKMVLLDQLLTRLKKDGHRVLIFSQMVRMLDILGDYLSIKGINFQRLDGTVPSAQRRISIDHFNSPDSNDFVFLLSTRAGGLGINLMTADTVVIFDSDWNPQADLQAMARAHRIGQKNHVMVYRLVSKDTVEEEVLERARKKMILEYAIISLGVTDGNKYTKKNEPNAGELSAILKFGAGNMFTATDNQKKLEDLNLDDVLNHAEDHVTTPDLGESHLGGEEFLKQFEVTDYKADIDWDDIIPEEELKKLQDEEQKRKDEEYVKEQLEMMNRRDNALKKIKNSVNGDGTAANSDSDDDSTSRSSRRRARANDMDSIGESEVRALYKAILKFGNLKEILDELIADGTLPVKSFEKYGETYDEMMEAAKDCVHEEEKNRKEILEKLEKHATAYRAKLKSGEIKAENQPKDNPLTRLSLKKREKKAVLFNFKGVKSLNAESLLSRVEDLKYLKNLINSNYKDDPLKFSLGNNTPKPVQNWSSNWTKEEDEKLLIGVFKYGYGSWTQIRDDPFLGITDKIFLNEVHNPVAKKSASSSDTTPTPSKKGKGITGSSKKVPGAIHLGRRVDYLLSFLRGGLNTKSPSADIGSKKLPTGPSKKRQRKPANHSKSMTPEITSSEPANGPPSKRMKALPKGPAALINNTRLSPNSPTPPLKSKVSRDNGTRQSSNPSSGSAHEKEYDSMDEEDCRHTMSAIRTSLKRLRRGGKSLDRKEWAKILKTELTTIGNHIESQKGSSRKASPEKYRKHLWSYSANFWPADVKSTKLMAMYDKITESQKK

Protein translocase subunit SecA (Escherichia coli (strain K12)), sequence (P10408 whole entry): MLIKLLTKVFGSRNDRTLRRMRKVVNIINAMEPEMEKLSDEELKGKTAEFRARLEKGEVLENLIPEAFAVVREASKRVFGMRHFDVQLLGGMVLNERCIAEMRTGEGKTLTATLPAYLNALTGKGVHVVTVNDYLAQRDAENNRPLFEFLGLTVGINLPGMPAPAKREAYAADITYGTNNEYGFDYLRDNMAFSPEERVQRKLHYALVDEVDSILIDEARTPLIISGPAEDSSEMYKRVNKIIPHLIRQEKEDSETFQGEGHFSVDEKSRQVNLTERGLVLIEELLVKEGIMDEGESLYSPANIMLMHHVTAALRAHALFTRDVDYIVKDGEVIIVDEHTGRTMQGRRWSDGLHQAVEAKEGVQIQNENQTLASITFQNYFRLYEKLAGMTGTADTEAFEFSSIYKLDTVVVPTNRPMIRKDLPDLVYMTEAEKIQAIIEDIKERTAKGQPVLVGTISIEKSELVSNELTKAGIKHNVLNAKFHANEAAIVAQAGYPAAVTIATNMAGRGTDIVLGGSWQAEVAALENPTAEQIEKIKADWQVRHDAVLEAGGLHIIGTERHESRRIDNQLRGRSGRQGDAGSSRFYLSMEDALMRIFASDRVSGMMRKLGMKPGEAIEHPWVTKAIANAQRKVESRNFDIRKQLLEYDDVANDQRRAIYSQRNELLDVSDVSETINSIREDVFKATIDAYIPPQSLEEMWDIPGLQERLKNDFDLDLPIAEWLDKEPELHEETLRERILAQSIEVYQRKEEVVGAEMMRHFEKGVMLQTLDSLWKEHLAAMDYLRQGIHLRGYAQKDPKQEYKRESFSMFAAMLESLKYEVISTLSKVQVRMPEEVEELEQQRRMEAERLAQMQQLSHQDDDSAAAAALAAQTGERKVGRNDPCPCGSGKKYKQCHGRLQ
Sialic acid-binding Ig-like lectin 9 (Homo sapiens), sequence (Q9Y336 whole entry): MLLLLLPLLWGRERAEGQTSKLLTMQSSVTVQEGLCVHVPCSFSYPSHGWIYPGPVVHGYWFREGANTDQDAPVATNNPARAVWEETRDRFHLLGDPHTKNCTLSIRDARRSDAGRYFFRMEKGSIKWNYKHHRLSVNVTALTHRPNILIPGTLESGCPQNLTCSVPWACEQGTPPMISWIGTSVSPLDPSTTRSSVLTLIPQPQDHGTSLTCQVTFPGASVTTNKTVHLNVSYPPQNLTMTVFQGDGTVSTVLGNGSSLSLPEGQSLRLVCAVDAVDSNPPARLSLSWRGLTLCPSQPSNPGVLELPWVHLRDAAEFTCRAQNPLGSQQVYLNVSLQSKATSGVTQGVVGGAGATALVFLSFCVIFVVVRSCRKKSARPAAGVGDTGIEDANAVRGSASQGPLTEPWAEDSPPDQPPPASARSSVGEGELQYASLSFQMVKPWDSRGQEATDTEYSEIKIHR

SMILES	Percent Effect [1] [%]	Percent Effect [2] [%]	Percent Effect [3] [%]	Percent Effect [4] [%]	Percent Effect (Trypanosoma cruzi) [%]	Percent Effect [5] [%]	Percent Effect [6] [%]	Percent Effect (Homo sapiens) [%]	Percent Effect [7] [%]	Percent Effect [8] [%]	Percent Effect [9] [%]
Cc1ccc(CS(=O)(=O)N2CC[C@H]3[C@H]2CCN3C)cc1	1.22	13.7	-1.19	9.36	6.35	-0.399	14.5	-5.72	6.25	16.1	-5.83
O=C(NCC1CC1)[C@H]1C[C@@H]2CCN(Cc3nccs3)C[C@@H]2O1	-2.59	8.11	5.76	-2.2	4.4	-2.23	20.7	17.8	8.65	15.4	2.01
CC(C)CNC(=O)CN1C=Nc2ccccc2S1(=O)=O	-6.73	7.89	0.627	-6.85	-10.6	2.16	-1.95	2.69	0.493	6.17	-5
Cc1ccc(CN2CCc3ncc(CNS(C)(=O)=O)n3CC2)o1	-0.0355	8.22	-1.38	6.78	-5.56	-1.6	15.3	16.8	7.29	16.1	-0.506
O=C(CCNC(=O)c1ccoc1)NCc1ccccc1F	2.18	13	3.8	-2.98	-2.45	6.53	19.5	24	5.71	18.8	-3.8
C=C(Cl)CN1CCC(C(=O)c2cc(F)ccc2F)CC1	-2.54	-13.2	5.79	-1.3	4.32	-0.766	-1.67	5.08	0.49	4.88	6.62
Cn1cc(CN2CC[C@H]3O[C@H](C(=O)NCc4ccco4)CC[C@H]32)cn1	-0.286	5.33	-3.22	-1.09	-7.14	-53.2	6.67	-2.52	1.04	12.5	-5.84
Cc1nnc2n1CCN(C(=O)COCCOc1ccccc1)C2	-3.64	-21.5	10	1.03	-1.33	4.95	7.89	3.44	5.21	12.7	-1.76
COc1ccccc1CC1CCCN(CC(N)=O)C1 (stereo not given)	-0.0936	7.79	0.0164	9.64	0.0979	2.32	-0.889	-0.966	2.86	9.41	-6.07
O=C(CN1CCCC1Cn1cncn1)NC(C1CC1)C1CC1 (stereo not given)	-1.42	-1.39	2.21	-0.594	2.04	1.32	10.9	-11.5	3.16	0	-1.96
Cc1cccc(CCC(=O)N2CCCC(c3cc(C(N)=O)[nH]n3)C2)c1 (stereo not given)	-1.48	-18.9	4.97	8.55	6.13	-10	0.36	9.14	0.493	11.1	-8.73
Cc1nnc2n1CCN(Cc1ncc(-c3ccc(Cl)cc3)o1)C2	-5	-18.4	8.78	14.6	3.38	2.3	-0.167	7.71	5.39	7.32	-5.79
COc1ccc(OCCCNC(=O)NCc2csc(C)n2)cc1	-3.63	16.2	2.75	-5.68	0.65	-4.62	7.54	20.4	8.91	15.8	-3.66
CC(C)c1nnc2n1CCN(CC(=O)Nc1sccc1C#N)C2	-8.13	7.89	-4.21	-3.31	-3.83	1.08	-3.13	-0.485	-2.46	-6.17	3.89
Cn1c(Cn2cccn2)nnc1C1CCCN(c2ccncc2)C1 (stereo not given)	-2.64	2.7	-4	11.4	3.86	-1.43	17.6	11.9	6.88	19.5	-1.63
O=C(c1ccn(-c2ccccc2Cl)n1)N1CCSCC1	-4.68	8.11	1.31	12.9	-6.55	1.74	3.69	20.1	0	11.1	-3.09
COCCn1ccc2cc(NC(C)=O)ccc21	-8.18	23.7	-9.22	7.23	1.46	-9.47	16.4	-6.07	4.25	10.4	-9.21
CCc1cnc2c(c1Nc1ccc(OC)cc1)c(=O)n(C)c(=O)n2C	-1.52	18.2	0.437	-14.7	2.66	-41.9	8.88	11.4	4.23	8.97	-11.2
CC(=O)Nc1ccc(CNC2CC(=O)N(Cc3cccc(F)c3)C2)cc1 (stereo not given)	-2.91	0	-1.25	1.06	-2.7	-3.33	1.55	-18.6	2.65	7.32	-0.408
CC(=O)c1cccc(OCCCC(=O)N(C)CCc2ccncc2)c1	-2.19	8.11	-3.93	2.37	3.67	-1.91	16.4	16.1	8.99	17.1	-2.34
